Data taken from PubChem BioAssay (NCI).
The panel holds about 83,000 compounds, 20% with a hit somewhere; the sample as a whole holds those more often.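 A percent growth of 40 corresponds to 60% growth inhibition; 0 means no net growth; -100 means all cells died. Active threshold: below 10.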 Unmarked numbers belong to inactive results. Active and inactive are the calls of the source.

Experiments:
Assay in all cases: NCI-60 one-dose screen, 48 h (100 = growth as untreated, 0 = no growth, -100 = all killed)
Conditions in all cases: 10 µM unless noted
[1] = system: HCT-15 colon
[2] = system: HT29 colon
[3] = system: SNB-75 CNS
[4] = system: SNB-19 CNS
[5] = system: U251 CNS
[6] = system: PC-3 prostate
[7] = system: SK-MEL-5 melanoma
[8] = system: UACC-62 melanoma
[9] = system: LOX IMVI melanoma
[10] = system: SK-MEL-28 melanoma
[11] = system: SK-MEL-2 melanoma
[12] = system: EKVX NSCLC
[13] = system: SN12C renal
[14] = system: UO-31 renal
[15] = system: TK-10 renal
[16] = system: A498 renal
[17] = system: CCRF-CEM leukemia
[18] = system: MOLT-4 leukemia

SMILES | growth [1] | growth [2] | growth [3] | growth [4] | growth [5] | growth [6] | growth [7] | growth [8] | growth [9] | growth [10] | growth [11] | growth [12] | growth [13] | growth [14] | growth [15] | growth [16] | growth [17] | growth [18]
COc1ccccc1C(OC(C)=O)OC(C)=O | 103% | 88.5% | 96.4% | 113% | 97.3% | 102% | 101% | 102% | 92.9% | 109% | 90.7% | 99% | 111% | 89.9% | 91.1% | 113% | 113% | 103%
Cc1cccc(CC(=O)c2ccccc2)n1 | 93.2% | 82.1% | 84.6% | 88.7% | 89.6% | 80.5% | 96.6% | 74.7% | 76.5% | 105% | 96.7% | 79.2% | 94.5% | 81.5% | 95.6% | 74.3% | 71.8% | 90.5%
COc1ccc(-c2nnc(SCC(=O)Nc3ccc(C(=O)/C=C/c4ccc(OC)c(OC)c4)cc3)o2)cc1 | 74.8% | 87.1% | 87.5% | 89.6% | 66.9% | 79.8% | 75.9% | 82.9% | 77.1% | 99.5% | 94.1% | 90% | 92.3% | 73.8% | 95.9% | 103% | 77.7% | 68.1%
COc1ccc(-c2ccc(NC(=O)Nc3cccc(C(F)(F)F)c3)c(C)n2)cc1 | 40.9% | 47.7% | 77.6% | 67.8% | 50.2% | 24.4% | 41.6% | 63.9% | 47.7% | 69.3% | 75.9% | 41.4% | 68% | 55.1% | 76.7% | 52.1% | 42.9% | 33.7%
Cc1nc(-c2ccc(Cl)cc2)ccc1NC(=O)Nc1cccc(C(F)(F)F)c1 | 82.1% | 75.7% | 92.8% | 108% | 76.7% | 80.5% | 95.3% | 95.6% | 92.9% | 110% | 95.4% | 101% | 93.7% | 90.8% | 90.7% | 95.2% | 78.6% | 88.2%
COc1cc(C(=O)NNC(=O)c2ccccc2O)cc(OC)c1OC | 105% | 80.6% | 79.2% | 93.3% | 91.6% | 70.9% | 86.9% | 81.3% | 102% | 109% | 80.2% | 103% | 98.4% | 74.3% | 85.6% | 75.8% | 89.4% | 74.6%
CCOc1ccc(NC2=C(Cl)C(=O)c3ccccc3C2=O)cc1 | -79.9% (active) | 98.2% | 81.3% | 62% | 56.9% | 72.1% | 81.4% | 78.6% | -89.7% (active) | 46.9% | 88.2% | 87.2% | 61% | 77.9% | 136% | 80.8% | 33.3% | 75.7%
CC(C)CNCC(O)COc1ccc(C(C)(C)c2ccc(OCC(O)CNCC(C)C)cc2)cc1 (centres undefined) | 20.1% | -8.67% (active) | 63.9% | 51.7% | -5.63% (active) | 47.4% | -95% (active) | -65.2% (active) | -79.9% (active) | -60.5% (active) | -6.06% (active) | 69.4% | 67.5% | -32.2% (active) | 66.6% | 59.8% | 0.812% (active) | -35.8% (active)
CC(C)(C)C(=O)Nc1nc2c(s1)CCc1ccn(S(=O)(=O)c3ccccc3)c1-2 | 92.8% | 79.5% | 89.6% | 116% | 94.1% | 81.1% | 99.9% | 77.2% | 84.5% | 101% | 81.8% | 87.7% | 112% | 62.7% | 82.1% | 101% | 92.9% | 70.8%
CC12CCC3C(CCC4CC(O)CCC43C)C1C/C(=C/O)C(=O)O2 (centres undefined) | 106% | 102% | 110% | 101% | 104% | 97.8% | 92.9% | 100% | 101% | 112% | 104% | 104% | 104% | 91% | 89.4% | 62.7% | 92.6% | 101%
COc1cc2c(cc1OC)-c1c(oc3c4c(ccc3c1=O)OC(C)(C)C=C4)CO2 | 82.8% | 89.5% | 75.8% | 75.5% | 88.6% | 75.1% | 23.8% | 61.1% | 63% | 93.8% | 74.3% | 57.7% | 92.2% | 66.9% | 67.9% | 56.1% | 69.5% | 55.1%
CC(C)(c1ccc(OCC(O)CNCc2ccco2)cc1)c1ccc(OCC(O)CNCc2ccco2)cc1 (centres undefined) | 82.8% | 78.5% | 80.1% | 96.4% | 70.1% | 75.6% | 91.7% | 104% | 86.1% | 101% | 94.4% | 92.1% | 87.6% | 66.3% | 93.1% | 68.9% | 72.9% | 67.1%
CCCCCCCCCCCCCCCCNc1ccccc1 | 103% | 87.1% | 107% | 108% | 86.2% | 82% | 104% | 98.8% | 101% | 113% | 90% | 106% | 70.7% | 57.9% | 90.9% | 114% | 44.4% | 
CN(C)CCCOc1c(Br)cc(/C=C/C(=O)N(C)CCc2cc(Br)c(OCCCN(C)C)c(Br)c2)cc1Br | 9.92% (active) | -19.1% (active) | 73.3% | 48.6% | 7.24% (active) | 65.1% | 64.4% | -26.5% (active) | -23.1% (active) | -49.4% (active) | 89.3% | 78.7% | 72.8% | 65.7% | 106% | 60.5% | 4.13% (active) | -1.09% (active)
CCCCOc1c(N)cc(Cl)cc1C(=O)OCCN(CC)CC | 111% | 74.8% | 101% | 101% | 90.1% | 80.9% | 102% | 96.7% | 103% | 114% | 90.9% | 104% | 97% | 82.3% | 94.3% | 80.1% | 72.6% | 
Cc1cc(-c2ccccc2)nc2ccccc12 | 97.5% | 113% | 86.9% | 101% | 97.4% | 99.8% | 95% | 95.7% | 98.5% | 114% | 109% | 81.1% | 104% | 77% | 135% | 106% | 84.9% | 91.5%
C=C1C(=O)O[C@H]2[C@H]1CC/C(C(=O)Nc1ccc(OC)c(C(N)=O)c1O)=C\CC[C@@]1(C)O[C@@H]21 | 45.8% | 36% | 88.5% | 90.4% | 82.2% | 95.3% | 86.7% | 67.5% | 77.1% | 52.9% | 71.3% | 73.4% | 61.1% | 37.8% | 22.6% | 78.3% | 3.64% (active) | 13.9%
